Laboratory results from PubChem BioAssay (EPA / NIEHS).
Calls of active or inactive are those of the source. How the source made its calls: active means hit-call score of the fitted dose curve at least 0.9, where 1 is the maximum; inactive means score below 0.9.

Legend:
[1] = target: Transcription factor E2F1 (Homo sapiens) (UniProt Q01094); experiment: ATG_E2F_CIS: Attagene CIS-FACTORIAL HepG2 Assay for human E2F Transcription Factor 1 (AID 2282935); settings: HepG2 Attagene cis-reporter, E2F reporter RNA transcripts; actives raise or lower the signal
Transcription factor E2F1 (Homo sapiens), sequence (Q01094 whole entry, looked up): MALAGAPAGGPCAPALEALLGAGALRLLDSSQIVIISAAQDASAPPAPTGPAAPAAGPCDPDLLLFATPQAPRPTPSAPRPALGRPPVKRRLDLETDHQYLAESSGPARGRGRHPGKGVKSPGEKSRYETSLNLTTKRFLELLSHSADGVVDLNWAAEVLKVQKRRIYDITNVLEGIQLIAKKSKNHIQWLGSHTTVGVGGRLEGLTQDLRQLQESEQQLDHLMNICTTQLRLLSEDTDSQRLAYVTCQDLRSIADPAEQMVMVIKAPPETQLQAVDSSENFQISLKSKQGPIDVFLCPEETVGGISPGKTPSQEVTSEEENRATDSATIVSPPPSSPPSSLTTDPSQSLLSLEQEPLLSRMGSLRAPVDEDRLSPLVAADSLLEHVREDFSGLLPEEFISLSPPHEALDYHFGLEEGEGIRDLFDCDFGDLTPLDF
In short: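 Transient MRTU transfection of HepG2; 24 h compound exposure; RNA → oligo(dT) RT → PCR → FAM label → HpaI cut → CE fluorescence. Gain/loss of signal fit against DMSO.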

[2] = ATG_E_Box_CIS: Attagene CIS-FACTORIAL HepG2 Assay for human Enhancer Box (E-box) (AID 2282936); settings: HepG2 E-box cis-reporter transcription, actives raise or lower the signal
In short: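 Transiently transfected HepG2, endogenous TF-driven reporters, 24 h dosing. Readout: RT-PCR plus capillary electrophoresis of fluorescent reporter fragments. Gain or loss of signal fitted bidirectionally against DMSO baseline.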

[3] = ATG_EGR_CIS: Attagene CIS-FACTORIAL HepG2 Assay for human Early Growth Response 1 (EGR1) (AID 2282938); settings: HepG2 Attagene CIS-FACTORIAL EGR reporter mRNA; actives raise or lower the signal
In short: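 Fluorescent capillary-electrophoresis signal of reporter cDNA fragments serves as read-out. HepG2 cells bear transiently transfected cis-promoter reporter units and are exposed 24 h; gain- or loss-of-signal is fitted against DMSO.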

[4] = ATG_M_19_CIS: Attagene CIS-FACTORIAL HepG2 Assay for M19 Transcription Factor (Internal Marker) (AID 2282939); settings: HepG2 Attagene CIS-FACTORIAL M19 internal marker reporter; actives raise or lower the signal
In short: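 Internal marker readout, fitted in both directions against DMSO, from HepG2 cells carrying transfected cis-element reporter constructs; RT-PCR and capillary electrophoresis of reporter mRNA after 24 h exposure.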

[5] = ATG_Ets_CIS: Attagene CIS-FACTORIAL HepG2 Assay for human Erythroblast Transformation Specific (ETS) (AID 2282941); settings: HepG2 ETS cis-reporter transcription, actives raise or lower the signal
In short: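 RT-PCR/capillary electrophoresis fluorescence read-out of reporter mRNA; HepG2 transient multi-reporter transfection; 24 h compound exposure; gain or loss of signal fitted bidirectionally relative to DMSO.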

[6] = target: Hepatocyte nuclear factor 3-beta (Homo sapiens) (UniProt Q9Y261); experiment: ATG_FoxA2_CIS: Attagene CIS-FACTORIAL HepG2 Assay for human Forkhead box A2 (FOXA2) (AID 2282942); settings: HepG2 cis-reporter transcription factor activity, 24 h; actives raise or lower the signal
Hepatocyte nuclear factor 3-beta (Homo sapiens), sequence (Q9Y261 whole entry, looked up, the tested form may be a part): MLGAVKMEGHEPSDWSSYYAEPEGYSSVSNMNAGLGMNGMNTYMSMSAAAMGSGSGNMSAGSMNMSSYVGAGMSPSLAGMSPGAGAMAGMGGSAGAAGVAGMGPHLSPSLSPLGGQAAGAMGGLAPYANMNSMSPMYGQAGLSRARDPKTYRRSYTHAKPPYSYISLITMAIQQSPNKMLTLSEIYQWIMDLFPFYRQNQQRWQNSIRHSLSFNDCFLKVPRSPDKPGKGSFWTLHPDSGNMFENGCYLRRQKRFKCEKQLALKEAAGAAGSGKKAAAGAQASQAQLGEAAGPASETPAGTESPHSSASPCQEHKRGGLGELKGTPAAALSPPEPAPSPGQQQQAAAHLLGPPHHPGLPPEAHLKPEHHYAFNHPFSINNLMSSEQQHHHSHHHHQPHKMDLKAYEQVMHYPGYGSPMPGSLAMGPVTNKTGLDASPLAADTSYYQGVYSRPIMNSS
In short: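 Fluorescence signal of reporter cDNA fragments, separated by capillary electrophoresis, reflects endogenous transcription factor activity in transfected HepG2 after 24 h. Both increases and decreases fitted against DMSO.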

[7] = ATG_FoxO_CIS: Attagene CIS-FACTORIAL HepG2 Assay for human Forkhead box O (FoxO) (AID 2282943); settings: HepG2 Attagene cis-reporter, FoxO element, mRNA; actives raise or lower the signal
In short: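 Read-out: fluorescence of 6-FAM-labelled reporter cDNA fragments resolved by capillary electrophoresis. Transiently transfected HepG2 cells were dosed for 24 h; activity fitted in both directions relative to DMSO controls.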

[8] = ATG_GATA_CIS: Attagene CIS-FACTORIAL HepG2 Assay for human GATA Binding Protein (AID 2282944); settings: HepG2 GATA cis-element reporter, Attagene multiplex mRNA; actives raise or lower the signal
In short: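 Reporter transcripts from a GATA cis-regulated unit, among multiplexed reporters in transfected HepG2 cells, were measured by RT-PCR with capillary electrophoresis after 24 h dosing. Induction or loss scored relative to DMSO.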

[9] = ATG_GLI_CIS: Attagene CIS-FACTORIAL HepG2 Assay for human Zinc Finger Protein GLI1 (AID 2282945); settings: HepG2, Attagene cis-factorial reporter mRNA, GLI element; actives raise or lower the signal
In short: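 Transiently transfected HepG2 cells report endogenous transcription factor activity via cis-element-driven reporter units. After 24 h compound exposure, reporter mRNA was measured by RT-PCR with capillary electrophoresis; bidirectional fitting against DMSO baseline.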

[10] = target: Bile acid receptor (Homo sapiens) (UniProt Q96RI1); experiment: ATG_IR1_CIS: Attagene CIS-FACTORIAL HepG2 Assay for human Nuclear Receptor Subfamily 1 Group H Member 4 (NR1H4), IR1 submotif (AID 2282946); settings: IR1 reporter transcription, actives raise or lower the signal
Bile acid receptor (Homo sapiens), sequence (Q96RI1 whole entry, looked up): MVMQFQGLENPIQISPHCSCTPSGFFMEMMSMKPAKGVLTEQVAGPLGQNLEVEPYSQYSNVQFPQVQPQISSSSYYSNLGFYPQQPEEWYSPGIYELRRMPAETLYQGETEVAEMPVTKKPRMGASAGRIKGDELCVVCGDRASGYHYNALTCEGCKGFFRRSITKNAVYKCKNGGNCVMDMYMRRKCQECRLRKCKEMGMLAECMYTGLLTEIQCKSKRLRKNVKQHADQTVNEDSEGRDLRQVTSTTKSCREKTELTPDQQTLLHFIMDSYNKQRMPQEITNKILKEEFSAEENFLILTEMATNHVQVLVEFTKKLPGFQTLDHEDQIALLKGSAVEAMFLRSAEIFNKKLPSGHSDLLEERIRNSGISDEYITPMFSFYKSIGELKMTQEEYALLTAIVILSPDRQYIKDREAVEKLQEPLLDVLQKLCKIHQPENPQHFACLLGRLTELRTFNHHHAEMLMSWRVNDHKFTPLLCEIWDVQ
In short: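 Fluorescence of capillary-separated, HpaI-digested RT-PCR reporter products gave IR1-element mRNA induction in HepG2 cells 24 h after dosing. Endogenous transcription factors drove the cis-regulated reporters; activity was fitted bidirectionally against DMSO.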

[11] = ATG_GRE_CIS: Attagene CIS-FACTORIAL HepG2 Assay for human Glucocorticoid Response Elements (GRE) (AID 2282947); settings: HepG2 GRE cis-reporter, Attagene multiplex mRNA; actives raise or lower the signal
In short: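 Read-out: fluorescent reporter-transcript fragments separated by capillary electrophoresis after RT-PCR. Transiently transfected HepG2 cells carrying cis-element-driven reporter units were dosed for 24 h; gain or loss of signal fitted against DMSO control.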

[12] = ATG_ISRE_CIS: Attagene CIS-FACTORIAL HepG2 Assay for human Interferon Regulatory Factor 1 (IRF1) binding to an Interferon-Stimulated Response Element (ISRE) (AID 2282948); settings: HepG2 ISRE cis-reporter (Attagene), mRNA transcription readout; actives raise or lower the signal
In short: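 Read-out: fluorescent RT-PCR products resolved by capillary electrophoresis, reporting endogenous transcription factor activity via ISRE-driven reporter mRNA in transfected HepG2 cells dosed for 24 h; gain or loss fitted relative to DMSO.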

[13] = ATG_M_32_CIS: Attagene CIS-FACTORIAL HepG2 Assay for M32 Transcription Factor (Internal Marker) (AID 2282949); settings: HepG2 Attagene cis-factorial M32 reporter, mRNA; actives raise or lower the signal;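 further: background control marker of the multiplexed CIS panel rather than a real target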
In short: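 Transient MRTU transfection of HepG2; 24 h compound treatment; TriZol RNA, oligo(dT) RT, reporter PCR, 6-FAM primer extension, HpaI cut, CE. Gain/loss of signal vs DMSO.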

[14] = ATG_M_06_CIS: Attagene CIS-FACTORIAL HepG2 Assay for M06 Transcription Factor (Internal Marker) (AID 2282950); settings: HepG2 Attagene CIS-FACTORIAL M06 internal marker reporter; actives raise or lower the signal
In short: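 Serves as a background control readout. Transfected HepG2 exposed to compounds for 24 h, then reporter transcripts quantified by fluorescent RT-PCR and capillary electrophoresis. Both directions fitted against DMSO baseline.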

[15] = target: Hypoxia-inducible factor 1-alpha (Homo sapiens) (UniProt Q16665); experiment: ATG_HIF1a_CIS: Attagene CIS-FACTORIAL HepG2 Assay for human Hypoxia Inducible Factor 1 (HIF1A) (AID 2282951); settings: HepG2 Attagene cis-factorial HIF1a reporter transcription; actives raise or lower the signal
Hypoxia-inducible factor 1-alpha (Homo sapiens), sequence (Q16665 whole entry, looked up): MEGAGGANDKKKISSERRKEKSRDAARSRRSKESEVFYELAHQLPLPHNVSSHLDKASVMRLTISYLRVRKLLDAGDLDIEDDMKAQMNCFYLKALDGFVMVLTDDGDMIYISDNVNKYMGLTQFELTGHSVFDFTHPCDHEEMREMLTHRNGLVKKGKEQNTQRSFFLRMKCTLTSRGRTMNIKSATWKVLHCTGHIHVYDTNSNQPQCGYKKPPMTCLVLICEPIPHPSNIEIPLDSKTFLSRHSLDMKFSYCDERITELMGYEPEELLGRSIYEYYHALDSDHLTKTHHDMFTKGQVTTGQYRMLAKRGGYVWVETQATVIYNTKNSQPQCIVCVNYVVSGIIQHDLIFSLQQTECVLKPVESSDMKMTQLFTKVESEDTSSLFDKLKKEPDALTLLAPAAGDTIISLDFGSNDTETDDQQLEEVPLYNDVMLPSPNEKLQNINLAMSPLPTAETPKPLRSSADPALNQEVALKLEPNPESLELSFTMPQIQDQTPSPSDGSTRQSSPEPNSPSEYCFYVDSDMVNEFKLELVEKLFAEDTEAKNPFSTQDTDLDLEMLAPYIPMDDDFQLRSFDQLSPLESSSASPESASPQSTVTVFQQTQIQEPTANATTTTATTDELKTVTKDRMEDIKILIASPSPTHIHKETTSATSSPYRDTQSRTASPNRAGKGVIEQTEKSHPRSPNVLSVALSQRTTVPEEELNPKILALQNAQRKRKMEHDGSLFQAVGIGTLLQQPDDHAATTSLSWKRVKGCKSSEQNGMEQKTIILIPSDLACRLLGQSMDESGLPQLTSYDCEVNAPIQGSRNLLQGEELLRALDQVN
In short: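 Endogenous-TF cis reporter readout, human HepG2 cells, 24 h incubation; mRNA detected via RT-PCR and capillary electrophoresis fluorescence; DMSO-normalised bidirectional fitting.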

[16] = target: Hepatocyte nuclear factor 6 (Homo sapiens) (UniProt Q9UBC0); experiment: ATG_HNF6_CIS: Attagene CIS-FACTORIAL HepG2 Assay for human Hepatocyte Nuclear Factor 6 (HNF6) (AID 2282952); settings: HepG2 Attagene cis-factorial HNF6 reporter transcription; actives raise or lower the signal
Hepatocyte nuclear factor 6 (Homo sapiens), sequence (Q9UBC0 whole entry, looked up, the tested form may be a part): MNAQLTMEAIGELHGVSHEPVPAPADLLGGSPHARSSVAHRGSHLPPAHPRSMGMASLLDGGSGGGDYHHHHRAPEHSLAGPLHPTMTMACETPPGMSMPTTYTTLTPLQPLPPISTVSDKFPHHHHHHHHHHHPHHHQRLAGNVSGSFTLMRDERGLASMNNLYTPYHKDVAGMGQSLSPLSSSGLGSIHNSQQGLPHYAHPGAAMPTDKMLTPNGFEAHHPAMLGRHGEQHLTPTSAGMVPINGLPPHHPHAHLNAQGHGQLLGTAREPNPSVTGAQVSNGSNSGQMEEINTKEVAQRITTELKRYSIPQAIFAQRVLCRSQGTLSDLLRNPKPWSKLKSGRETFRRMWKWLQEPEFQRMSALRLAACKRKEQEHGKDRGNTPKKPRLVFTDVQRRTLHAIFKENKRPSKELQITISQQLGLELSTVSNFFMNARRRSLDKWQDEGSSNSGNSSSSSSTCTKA
In short: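 Readout: fluorescent reporter-transcript fragments resolved by capillary electrophoresis after RT-PCR, reflecting endogenous factor activity in transfected HepG2. Exposure 24 h. Gain or loss of signal fitted bidirectionally against DMSO.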

[17] = ATG_MRE_CIS: Attagene CIS-FACTORIAL HepG2 Assay for human Metal Responsive Element (MRE) (AID 2282954); settings: HepG2 MRE cis-reporter transcription, Attagene multiplex; actives raise or lower the signal
In short: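 RT-PCR/capillary electrophoresis readout of reporter mRNA, 24 h post-dosing, in HepG2 cells transfected with multiplexed cis-regulated reporter constructs. Gain or loss of signal fitted bidirectionally against DMSO baseline.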

[18] = ATG_ERE_CIS: Attagene CIS-FACTORIAL HepG2 Assay for Estrogen Response Element (ERE) (AID 2282940); settings: HepG2 ERE cis-reporter, Attagene RNA transcript; actives raise or lower the signal
In short: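 After 24 h compound treatment, RNA from transfected HepG2 cells was reverse-transcribed, reporter cDNA PCR-amplified, FAM-labelled, HpaI-cut and resolved by capillary electrophoresis. ERE-driven cis reporter transcripts reflect endogenous factors; gain or loss scored against DMSO.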

[19] = target: Heat shock factor protein 1 (Homo sapiens) (UniProt Q00613); experiment: ATG_HSE_CIS: Attagene CIS-FACTORIAL HepG2 Assay for human Heat Shock Transcription Factor 1 (HSE) (AID 2282953); settings: HepG2 HSE cis-reporter, Attagene RNA transcription; actives raise or lower the signal
Heat shock factor protein 1 (Homo sapiens), sequence (Q00613 whole entry, looked up): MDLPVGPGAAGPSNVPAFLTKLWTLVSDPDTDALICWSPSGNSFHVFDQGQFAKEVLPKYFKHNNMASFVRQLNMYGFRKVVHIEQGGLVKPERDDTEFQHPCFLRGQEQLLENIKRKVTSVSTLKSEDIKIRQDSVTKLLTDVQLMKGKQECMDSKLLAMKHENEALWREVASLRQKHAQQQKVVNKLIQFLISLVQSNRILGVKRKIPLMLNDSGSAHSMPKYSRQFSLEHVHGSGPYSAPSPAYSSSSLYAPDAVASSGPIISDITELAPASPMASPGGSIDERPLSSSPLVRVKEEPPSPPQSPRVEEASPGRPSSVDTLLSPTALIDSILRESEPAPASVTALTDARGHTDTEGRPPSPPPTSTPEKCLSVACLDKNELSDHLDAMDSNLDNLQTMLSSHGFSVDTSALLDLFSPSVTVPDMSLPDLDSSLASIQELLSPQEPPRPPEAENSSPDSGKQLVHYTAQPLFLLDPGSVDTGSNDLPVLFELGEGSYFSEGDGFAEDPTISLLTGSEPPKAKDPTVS
In short: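 Endogenous transcription factor activity in transiently transfected HepG2, read as reporter mRNA by RT-PCR with fluorescent capillary electrophoresis after 24 h. Gain or loss of signal fitted versus DMSO baseline.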

Measured: AC50

c1nc[nH]n1
inactive: [1] | [2] | [3] | [4] | [5] | [6] | [7] | [8] | [9] | [10] | [11] | [12] | [13] | [14] | [15] | [16] | [17]

O=C(O)C(Cl)Cl
inactive: [1] | [2] | [4] | [18] | [5] | [6] | [7] | [9] | [11] | [12] | [13] | [14] | [15] | [19] | [17]

O=S(=O)(F)C(F)(F)C(F)(F)C(F)(F)C(F)(F)C(F)(F)C(F)(F)C(F)(F)C(F)(F)F
inactive: [1] | [2] | [4] | [18] | [5] | [6] | [7] | [8] | [9] | [10] | [11] | [12] | [13] | [14] | [15] | [17]

CC(C)(C)c1ccc(O)cc1
inactive: [1] | [2] | [3] | [4] | [5] | [6] | [7] | [9] | [12] | [13] | [14]
active: [18] 3.14 µM | [15] 76.7 µM | [17] 164 µM

C=C(C)C(=O)OCC1CO1 (stereo not drawn)
inactive: [1] | [2] | [3] | [4] | [18] | [5] | [6] | [7] | [9] | [10] | [11] | [12] | [13] | [14] | [15] | [19] | [17]

O=P1(N(CCCl)CCCl)NCCCO1 (stereo not drawn)
active: [18] 3.3 µM
inactive: [1] | [2] | [4] | [5] | [6] | [7] | [8] | [9] | [10] | [11] | [12] | [13] | [14] | [16] | [19] | [17]

CCC1(c2ccccc2)C(=O)N=C(O)NC1=O (stereo not drawn)
inactive: [1] | [2] | [3] | [4] | [18] | [5] | [6] | [7] | [8] | [9] | [12] | [13] | [14] | [15] | [16] | [19] | [17]
